# Records with an inconclusive call do not appear. Activity calls are given as the source filed them. Rule for the calls, unless noted: active = hit-call score of the fitted dose curve at least 0.9, where 1 is the maximum; inactive = score below 0.9.
# What was measured:
# [1] = ACEA_ER_80hr: ACEA Biosciences xCELLigence Real-Time Cell Analysis on Estrogen Receptor Agonism for Proliferation (AID 2282667; active = hit-call score of the fitted dose curve at least 0.9, where 1 is the maximum); conditions: T47D proliferation, impedance (xCELLigence), 80 h
# Summary of the method: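 Real-time impedance growth kinetics of human T-47D breast cells read 80 h after dosing, gain-of-signal fitted relative to DMSO. Compounds: 1:4 serial series, top final concentration 100 uM, n = 2.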
# [2] = ATG_CRE_CIS: Attagene CIS-FACTORIAL HepG2 Assay for human cAMP Responsive Element (CRE) binding protein 3 (AID 2282926); conditions: HepG2 CRE cis-reporter, Attagene multiplexed mRNA; actives raise or lower the signal
# Summary of the method: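 Endogenous transcription factor activity read via CRE-regulated reporter transcripts in transfected HepG2 cells. After 24 h exposure, RNA was reverse-transcribed, amplified, fluorescently labelled and sized by capillary electrophoresis; gain or loss fitted against DMSO.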
# [3] = target: CCAAT/enhancer-binding protein beta (Homo sapiens) (UniProt P17676); assay: ATG_C_EBP_CIS: Attagene CIS-FACTORIAL HepG2 Assay for human CCAAT/Enhancer Binding Protein (C/EBP) beta (AID 2282927); conditions: HepG2 Attagene cis-factorial transcription factor reporter; actives raise or lower the signal
# Chain of CCAAT/enhancer-binding protein beta (Homo sapiens) (P17676 whole entry, looked up): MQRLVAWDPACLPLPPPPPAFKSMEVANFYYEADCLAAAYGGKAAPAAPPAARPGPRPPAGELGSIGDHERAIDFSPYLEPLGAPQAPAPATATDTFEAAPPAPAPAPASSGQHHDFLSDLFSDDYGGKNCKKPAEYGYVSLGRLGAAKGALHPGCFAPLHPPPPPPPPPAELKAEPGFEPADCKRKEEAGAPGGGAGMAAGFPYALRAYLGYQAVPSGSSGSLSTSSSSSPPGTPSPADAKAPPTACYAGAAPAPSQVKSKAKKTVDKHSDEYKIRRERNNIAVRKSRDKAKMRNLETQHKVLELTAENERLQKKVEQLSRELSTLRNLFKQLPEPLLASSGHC
# Summary of the method: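 Endogenous transcription factor activity in human liver HepG2 cells is inferred from induction of a CEBPB-linked reporter mRNA. Exposure lasts 24 h; activity is fitted in both directions relative to DMSO.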
# [4] = ATG_CMV_CIS: Attagene CIS-FACTORIAL HepG2 Assay for human CMV (Internal Marker) (AID 2282928); conditions: HepG2 CMV promoter reporter, transcription factor profiling; actives raise or lower the signal;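 note: endpoint acts as a background internal control marker rather than a target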
# Summary of the method: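 Readout: fluorescent reporter cDNA fragments separated by capillary electrophoresis after RT-PCR and HpaI cut. Cells: HepG2 carrying transfected cis-promoter reporter constructs, dosed 24 h. Endpoint serves as background internal-marker control, fit bidirectionally versus DMSO.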
# [5] = target: Aryl hydrocarbon receptor (Homo sapiens) (UniProt P35869); assay: ATG_Ahr_CIS: Attagene CIS-FACTORIAL HepG2 Assay for human Aryl Hydrocarbon Receptor (Ahr) (AID 2282930); conditions: HepG2 AhR cis-factorial reporter transcription; actives raise or lower the signal
# Chain of Aryl hydrocarbon receptor (Homo sapiens) (P35869 whole entry, looked up): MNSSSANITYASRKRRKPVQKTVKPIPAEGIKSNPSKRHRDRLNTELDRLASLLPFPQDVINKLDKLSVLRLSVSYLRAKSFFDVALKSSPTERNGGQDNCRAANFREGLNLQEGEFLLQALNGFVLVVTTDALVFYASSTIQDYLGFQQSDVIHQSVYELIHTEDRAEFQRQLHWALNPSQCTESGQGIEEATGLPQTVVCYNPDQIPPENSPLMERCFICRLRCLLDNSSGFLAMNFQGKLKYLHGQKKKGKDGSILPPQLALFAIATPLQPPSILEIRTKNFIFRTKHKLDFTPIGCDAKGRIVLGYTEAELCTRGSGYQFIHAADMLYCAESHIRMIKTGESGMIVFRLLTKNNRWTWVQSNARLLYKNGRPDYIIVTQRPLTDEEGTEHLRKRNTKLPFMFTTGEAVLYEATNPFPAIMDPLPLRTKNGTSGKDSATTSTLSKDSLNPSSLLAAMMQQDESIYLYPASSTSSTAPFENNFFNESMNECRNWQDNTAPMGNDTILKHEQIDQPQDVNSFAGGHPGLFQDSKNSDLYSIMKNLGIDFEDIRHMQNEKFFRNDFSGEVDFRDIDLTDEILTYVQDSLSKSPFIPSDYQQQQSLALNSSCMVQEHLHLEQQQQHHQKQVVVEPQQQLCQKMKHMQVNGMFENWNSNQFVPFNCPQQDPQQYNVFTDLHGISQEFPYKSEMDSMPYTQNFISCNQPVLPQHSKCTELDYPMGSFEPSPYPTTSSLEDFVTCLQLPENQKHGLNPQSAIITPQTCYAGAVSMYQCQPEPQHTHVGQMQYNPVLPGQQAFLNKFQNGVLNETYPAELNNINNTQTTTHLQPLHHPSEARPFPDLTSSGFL
# Summary of the method: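 Transient MRTU transfection of HepG2 → 24 h compound exposure → total RNA, oligo(dT) RT → PCR, 6-FAM extension, HpaI cut → CE fluorescence. DMSO = baseline; bidirectional curve fit.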
# [6] = ATG_AP_1_CIS: Attagene CIS-FACTORIAL HepG2 Assay for human Activator Protein 1 (AP-1) (AID 2282931); conditions: HepG2 Attagene cis-factorial AP-1 reporter mRNA; actives raise or lower the signal
# Summary of the method: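 Fluorescence of labelled PCR fragments separated by capillary electrophoresis gives reporter mRNA levels. HepG2 with transfected cis-regulated reporter units, 24 h exposure; DMSO serves as baseline for bidirectional curve fits.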
# [7] = ATG_AP_2_CIS: Attagene CIS-FACTORIAL HepG2 Assay for human Activator Protein 2 (AP-2) (AID 2282932); conditions: HepG2 AP-2 cis-reporter, Attagene transcription factor profiling; actives raise or lower the signal
# Summary of the method: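 Endogenous transcription factor activity is reported through transfected multiplex reporter constructs in HepG2, after 24 h of compound exposure. Transcripts were quantified by RT-PCR and capillary electrophoresis of fluorescent fragments. Bidirectional fit against DMSO.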
# [8] = ATG_BRE_CIS: Attagene CIS-FACTORIAL HepG2 Assay for human Bone Morphogenetic Protein (BMP) Response Element (BRE) (AID 2282933); conditions: HepG2 BMP response element reporter, Attagene transcription factor profiling; actives raise or lower the signal
# Summary of the method: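 Gain- or loss-of-signal was derived by bidirectional fitting against DMSO controls. The signal came from reporter mRNA, measured by RT-PCR and capillary electrophoresis, in HepG2 cells transiently carrying multiple reporter units and dosed for 24 h.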
# [9] = target: Transcription factor E2F1 (Homo sapiens) (UniProt Q01094); assay: ATG_E2F_CIS: Attagene CIS-FACTORIAL HepG2 Assay for human E2F Transcription Factor 1 (AID 2282935); conditions: HepG2 Attagene cis-reporter, E2F reporter RNA transcripts; actives raise or lower the signal
# Chain of Transcription factor E2F1 (Homo sapiens) (Q01094 whole entry, looked up): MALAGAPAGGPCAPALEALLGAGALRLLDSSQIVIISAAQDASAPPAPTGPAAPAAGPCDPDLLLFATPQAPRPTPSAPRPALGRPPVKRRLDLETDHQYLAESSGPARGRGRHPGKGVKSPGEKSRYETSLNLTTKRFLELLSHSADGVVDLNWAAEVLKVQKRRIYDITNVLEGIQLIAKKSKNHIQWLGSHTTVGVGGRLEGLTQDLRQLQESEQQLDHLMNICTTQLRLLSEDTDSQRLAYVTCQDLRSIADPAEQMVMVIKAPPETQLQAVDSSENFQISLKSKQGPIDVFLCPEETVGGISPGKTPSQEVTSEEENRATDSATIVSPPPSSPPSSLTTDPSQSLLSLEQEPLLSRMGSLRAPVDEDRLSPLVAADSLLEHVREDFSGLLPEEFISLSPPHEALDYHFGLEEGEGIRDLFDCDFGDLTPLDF
# Summary of the method: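 Gain or loss of reporter transcript, fitted against DMSO, reflects E2F1-driven transcription. Transiently transfected HepG2 dosed 24 h before RNA isolation. Quantified by fluorescent RT-PCR products separated by capillary electrophoresis.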
# [10] = ATG_E_Box_CIS: Attagene CIS-FACTORIAL HepG2 Assay for human Enhancer Box (E-box) (AID 2282936); conditions: HepG2 E-box cis-reporter transcription, actives raise or lower the signal
# Summary of the method: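 E-box-driven reporter transcripts measured in transiently transfected HepG2 after 24 h exposure: RNA reverse-transcribed, PCR-amplified, fluorescently labelled, digested and resolved by capillary electrophoresis. Gain or loss relative to DMSO.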
# [11] = ATG_M_61_CIS: Attagene CIS-FACTORIAL HepG2 Assay for M61 Transcription Factor (Internal Marker) (AID 2282937); conditions: HepG2 Attagene CIS-FACTORIAL M61 internal marker reporter; actives raise or lower the signal
# Summary of the method: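 This endpoint serves as an internal background control within a multiplexed HepG2 cis-reporter panel. Cells are exposed for 24 h; reporter mRNA is amplified, fluorescently labelled and sized by capillary electrophoresis, with DMSO as negative control.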
# [12] = ATG_M_19_CIS: Attagene CIS-FACTORIAL HepG2 Assay for M19 Transcription Factor (Internal Marker) (AID 2282939); conditions: HepG2 Attagene CIS-FACTORIAL M19 internal marker reporter; actives raise or lower the signal
# Summary of the method: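 Following a 24 h exposure, RNA from transfected HepG2 cells was reverse-transcribed, PCR-amplified with reporter-specific primers, end-labelled with 6-FAM and HpaI-digested before capillary separation. Values represent gain or loss versus DMSO.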
# [13] = ATG_ERE_CIS: Attagene CIS-FACTORIAL HepG2 Assay for Estrogen Response Element (ERE) (AID 2282940); conditions: HepG2 ERE cis-reporter, Attagene RNA transcript; actives raise or lower the signal
# Summary of the method: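 HepG2, transient cis-reporter units, 24 h exposure. RNA isolated, oligo(dT) RT, reporter-specific PCR, FAM extension, HpaI cut, CE detection. Gain/loss-of-signal vs DMSO.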
# [14] = ATG_Ets_CIS: Attagene CIS-FACTORIAL HepG2 Assay for human Erythroblast Transformation Specific (ETS) (AID 2282941); conditions: HepG2 ETS cis-reporter transcription, actives raise or lower the signal
# Summary of the method: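 RT-PCR/capillary electrophoresis fluorescence read-out of reporter mRNA; HepG2 transient multi-reporter transfection; 24 h compound exposure; gain or loss of signal fitted bidirectionally relative to DMSO.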
# [15] = target: Hepatocyte nuclear factor 3-beta (Homo sapiens) (UniProt Q9Y261); assay: ATG_FoxA2_CIS: Attagene CIS-FACTORIAL HepG2 Assay for human Forkhead box A2 (FOXA2) (AID 2282942); conditions: HepG2 cis-reporter transcription factor activity, 24 h; actives raise or lower the signal
# Chain of Hepatocyte nuclear factor 3-beta (Homo sapiens) (Q9Y261 whole entry, looked up): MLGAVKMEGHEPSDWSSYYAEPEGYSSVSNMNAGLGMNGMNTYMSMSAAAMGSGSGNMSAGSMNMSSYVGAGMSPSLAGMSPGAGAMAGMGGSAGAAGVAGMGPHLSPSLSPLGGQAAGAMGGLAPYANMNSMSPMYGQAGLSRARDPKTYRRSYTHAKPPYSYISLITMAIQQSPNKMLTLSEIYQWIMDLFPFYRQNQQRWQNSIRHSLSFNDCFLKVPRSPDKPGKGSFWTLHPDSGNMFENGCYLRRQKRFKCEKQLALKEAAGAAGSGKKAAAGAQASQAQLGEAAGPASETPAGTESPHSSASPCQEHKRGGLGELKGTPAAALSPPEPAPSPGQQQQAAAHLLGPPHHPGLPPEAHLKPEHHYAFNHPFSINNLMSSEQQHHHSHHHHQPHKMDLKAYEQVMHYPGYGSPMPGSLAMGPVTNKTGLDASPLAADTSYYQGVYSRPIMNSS
# Summary of the method: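 Cells: HepG2, transient multiplex reporter transfection. Exposure 24 h. Detection: reporter-specific RT-PCR, fluorescent labelling, restriction digest, capillary electrophoresis. Analysis: bidirectional curve fit, DMSO as negative control.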
# [16] = ATG_FoxO_CIS: Attagene CIS-FACTORIAL HepG2 Assay for human Forkhead box O (FoxO) (AID 2282943); conditions: HepG2 Attagene cis-reporter, FoxO element, mRNA; actives raise or lower the signal
# Summary of the method: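 HepG2, transient MRTU transfection (cis element, endogenous TFs). Dose 24 h. TriZol RNA → oligo(dT) RT → PCR → 6-FAM primer extension → HpaI cut → CE. Gain/loss vs DMSO.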
# [17] = ATG_GATA_CIS: Attagene CIS-FACTORIAL HepG2 Assay for human GATA Binding Protein (AID 2282944); conditions: HepG2 GATA cis-element reporter, Attagene multiplex mRNA; actives raise or lower the signal
# Summary of the method: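 DMSO serves as negative control and baseline for bidirectional fitting of reporter mRNA changes. HepG2 cells bearing transiently transfected cis-promoter reporters were exposed 24 h; transcripts detected via RT-PCR and capillary electrophoresis.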
# [18] = target: Retinoic acid receptor alpha (Homo sapiens) (UniProt P10276); assay: ATG_DR5_RAR_CIS: Attagene CIS-FACTORIAL HepG2 Assay for human Retinoic Acid Receptor Alpha (RARE), DR5 submotif (AID 2282934); conditions: HepG2 Attagene cis-factorial RARE DR5 reporter, mRNA; actives raise or lower the signal
# Chain of Retinoic acid receptor alpha (Homo sapiens) (P10276 whole entry, looked up): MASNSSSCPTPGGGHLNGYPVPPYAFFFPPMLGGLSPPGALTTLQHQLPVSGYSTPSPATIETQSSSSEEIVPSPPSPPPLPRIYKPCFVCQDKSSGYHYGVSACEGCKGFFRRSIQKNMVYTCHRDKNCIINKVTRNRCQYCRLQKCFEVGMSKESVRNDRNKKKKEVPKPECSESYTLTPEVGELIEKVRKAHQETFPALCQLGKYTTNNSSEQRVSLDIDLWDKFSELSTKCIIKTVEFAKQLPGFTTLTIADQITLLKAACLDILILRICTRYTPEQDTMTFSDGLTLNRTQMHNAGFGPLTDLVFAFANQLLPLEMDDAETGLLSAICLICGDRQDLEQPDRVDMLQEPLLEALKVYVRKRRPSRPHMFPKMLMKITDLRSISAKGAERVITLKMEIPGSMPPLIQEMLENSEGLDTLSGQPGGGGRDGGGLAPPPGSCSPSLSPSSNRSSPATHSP
# Summary of the method: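 Transient MRTU transfection of HepG2; 24 h compound treatment; TriZol RNA, oligo(dT) RT, PCR, FAM labelling, capillary electrophoresis. Bidirectional fit vs DMSO. Endogenous TF activity at DR5 RARE.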
# [19] = ATG_EGR_CIS: Attagene CIS-FACTORIAL HepG2 Assay for human Early Growth Response 1 (EGR1) (AID 2282938); conditions: HepG2 Attagene CIS-FACTORIAL EGR reporter mRNA; actives raise or lower the signal
# Summary of the method: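 HepG2, transient MRTU transfection (cis promoters), 24 h compound. RNA → RT (oligo-dT) → PCR → 6-FAM labelling → HpaI cut → CE fluorescence. Bidirectional fit, DMSO baseline.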
# [20] = ATG_DR4_LXR_CIS: Attagene CIS-FACTORIAL HepG2 Assay for human Liver X Receptor (LXR), DR4 submotif (AID 2282929); conditions: HepG2 Attagene DR4 cis-reporter, mRNA transcription; actives raise or lower the signal
# Summary of the method: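 Endogenous factor activity at a DR4 cis-element is read as reporter mRNA in transiently transfected HepG2 cells. Exposure lasts 24 h; transcripts are amplified, fluorescently labelled and sized by capillary electrophoresis, with DMSO as baseline.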
smiles,measurement,setting,value
O=C(O)CCC(F)(F)C(F)(F)C(F)(F)C(F)(F)C(F)(F)C(F)(F)C(F)(F)F,outcome,[1],inactive
same,outcome,[2],inactive
same,outcome,[3],inactive
same,outcome,[4],inactive
same,outcome,[5],inactive
same,AC50,[6],94.3 µM (active)
same,outcome,[7],inactive
same,outcome,[8],inactive
same,outcome,[9],inactive
same,outcome,[10],inactive
same,outcome,[11],inactive
same,outcome,[12],inactive
same,outcome,[13],inactive
same,outcome,[14],inactive
same,outcome,[15],inactive
same,outcome,[16],inactive
same,outcome,[17],inactive
Cc1ccc2c(c1)OCC(=O)CO2,outcome,[1],inactive
same,outcome,[2],inactive
same,outcome,[3],inactive
same,outcome,[4],inactive
same,outcome,[5],inactive
same,outcome,[6],inactive
same,outcome,[7],inactive
same,outcome,[8],inactive
same,outcome,[18],inactive
same,outcome,[9],inactive
same,outcome,[10],inactive
same,outcome,[11],inactive
same,outcome,[19],inactive
same,outcome,[12],inactive
same,outcome,[13],inactive
same,outcome,[14],inactive
same,outcome,[15],inactive
same,outcome,[16],inactive
same,outcome,[17],inactive
CN(N=O)C(=O)N[C@@H]1[C@@H](O)[C@H](O)[C@@H](CO)O[C@@H]1O,outcome,[1],inactive
same,outcome,[2],inactive
same,outcome,[3],inactive
same,outcome,[4],inactive
same,outcome,[5],inactive
same,outcome,[6],inactive
same,outcome,[7],inactive
same,outcome,[8],inactive
same,outcome,[18],inactive
same,outcome,[9],inactive
same,outcome,[10],inactive
same,outcome,[11],inactive
same,outcome,[19],inactive
same,outcome,[12],inactive
same,outcome,[13],inactive
same,outcome,[14],inactive
same,outcome,[16],inactive
same,outcome,[17],inactive
CCOC(=O)CC(=O)C(F)(F)C(F)(F)F,AC50,[1],9.87 µM (active)
same,outcome,[2],inactive
same,outcome,[3],inactive
same,outcome,[4],inactive
same,outcome,[5],inactive
same,outcome,[6],inactive
same,outcome,[7],inactive
same,outcome,[9],inactive
same,outcome,[10],inactive
same,outcome,[11],inactive
same,outcome,[12],inactive
same,outcome,[13],inactive
same,outcome,[14],inactive
same,outcome,[15],inactive
same,outcome,[16],inactive
same,outcome,[17],inactive
C=C(C)CCCC,outcome,[1],inactive
same,outcome,[2],inactive
same,outcome,[3],inactive
same,outcome,[4],inactive
same,outcome,[20],inactive
same,outcome,[5],inactive
same,outcome,[6],inactive
same,outcome,[18],inactive
same,outcome,[9],inactive
same,outcome,[10],inactive
same,outcome,[11],inactive
same,outcome,[19],inactive
same,outcome,[12],inactive
same,outcome,[13],inactive
same,outcome,[14],inactive
same,outcome,[15],inactive
same,outcome,[16],inactive
same,outcome,[17],inactive
O=C(c1ccccc1)c1ccc(Cl)cc1,outcome,[1],inactive
same,outcome,[2],inactive
same,outcome,[3],inactive
same,outcome,[4],inactive
same,outcome,[5],inactive
same,outcome,[6],inactive
same,outcome,[7],inactive
same,outcome,[8],inactive
same,outcome,[18],inactive
same,outcome,[9],inactive
same,outcome,[10],inactive
same,outcome,[11],inactive
same,outcome,[19],inactive
same,outcome,[12],inactive
same,AC50,[13],44.4 µM (active)
same,outcome,[14],inactive
same,outcome,[15],inactive
same,outcome,[16],inactive
same,outcome,[17],inactive
CCN(CC)c1ccc(C=O)c(O)c1,outcome,[1],inactive
same,outcome,[2],inactive
same,outcome,[3],inactive
same,outcome,[4],inactive
same,outcome,[5],inactive
same,outcome,[6],inactive
same,outcome,[7],inactive
same,outcome,[8],inactive
same,outcome,[18],inactive
same,outcome,[9],inactive
same,outcome,[10],inactive
same,outcome,[11],inactive
same,outcome,[19],inactive
same,outcome,[12],inactive
same,outcome,[13],inactive
same,outcome,[14],inactive
same,outcome,[15],inactive
same,outcome,[16],inactive
same,outcome,[17],inactive

# From PubChem BioAssay (EPA / NIEHS)
